“And” between values parts separate entries of the source, which are not always exact repeats. Equal values may be shown once. About 83,000 compounds went through this panel and 20% of them were active in at least one assay; those are over-represented in the sample as a whole.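 Interpretation: 100, growth as untreated; towards 0, rising growth inhibition; 0, no net growth; 0 to -100, cell death. Compounds scoring below 10 were considered active.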 The source made the active and inactive calls.

Common to all, as to assay: NCI-60 one-dose screen, 48 h (100 = growth as untreated, 0 = no growth, -100 = all killed)
Details in all cases: 10 µM unless noted

The test system of assay [1] is NCI-H23 lung.
In assay [2] the test system is NCI-H226 lung.
The test system of assay [3] is NCI-H322M lung.
Assay [4] deals with HOP-62 NSCLC.
Assay [5] relates to NCI-H460 lung.
The subject of assay [6] is HOP-92 NSCLC.
Assay [7] deals with NCI-H522 lung.
Assay [8] concerns A549/ATCC NSCLC.
Assay [9] deals with 786-0 renal.
Assay [10] relates to COLO 205 colon.
The test system of assay [11] is DU-145 prostate.
For assay [12], the system named is K-562 leukemia.
Assay [13] relates to MALME-3M melanoma.
Assay [14] relates to MDA-MB-231 breast.
The subject of assay [15] is RXF 393 renal.
Assay [16] relates to SF-268 CNS.
Assay [17] concerns SF-295 CNS.
Assay [18] concerns SF-539 CNS.
Assay [19] deals with UACC-257 melanoma.
For assay [20], the system named is M14 melanoma.

Turning to `CC(=O)Nc1cscc1NC(C)=O`, the growth in assay [1] is 103% (inactive); in assay [2], 96.8% (inactive); in assay [3], 80.1% (inactive); in [4], 98.2% (inactive); in [5], 101% (inactive); in assay [6] it was 112% (inactive). The growth in assay [7] is 91.3% (inactive); in assay [8], 104% (inactive); in [9], 101% (inactive); in assay [10], 100% (inactive); in assay [11], 98.4% (inactive); in assay [12], 125% (inactive). In addition, the growth was 88.4% (inactive) in [13]; 101% (inactive) in [14]; 107% (inactive) in assay [15]; 96.2% (inactive) in [16]; 87.3% (inactive) in assay [17]; 90.7% (inactive) in assay [18]. The growth in assay [19] and in assay [20] was 104% (inactive) in each case.

For the molecule `S=c1nn[nH]n1C1CCCCC1`, the growth in assay [1] was 111% (inactive); in assay [2], 102% (inactive); in [3], 102% (inactive); in assay [4], 126% (inactive); in [5], 95.7% (inactive); in assay [6], 93.2% (inactive). The growth was 117% (inactive) in assay [7]; 106% (inactive) in assay [8]; 99.7% (inactive) in assay [9]; 123% (inactive) in assay [10]; 105% (inactive) in assay [11]; 122% (inactive) in assay [12]. Moreover, the growth in assay [13] is 95.8% (inactive); in assay [14], 116% (inactive); in assay [15], 148% (inactive); in assay [16], 105% (inactive); in assay [17] it was 97% (inactive); in assay [18] it was 106% (inactive). Further, the growth in assay [19] was 97.8% (inactive); in assay [20] it was 100% (inactive).

For `O=C1C(=O)c2ccccc2C(O)=C1CC=C(Cl)Cl`, the growth in assay [1] was 67.6% (inactive) and 71.5% (inactive); in [2], 73.4% (inactive) and 63.5% (inactive); in [3], 75.8% (inactive) and 58% (inactive); in assay [4], 50.9% (inactive) and 61.3% (inactive); in [5], 17.1% (inactive) and 17.9% (inactive); in [6], 36.4% (inactive) and 87.3% (inactive). Moreover, the growth in assay [7] was 43.7% (inactive) and 42.1% (inactive); in assay [8], 56% (inactive) and 44.5% (inactive); in assay [9], 39.5% (inactive) and 60% (inactive); in [10] it was 57.1% (inactive) and 57.7% (inactive); in [11], 68% (inactive) and 63.4% (inactive); in [12], 31% (inactive) and 33% (inactive). Moreover, the growth in assay [13] was 68.5% (inactive) and 69.2% (inactive); in assay [14] it was 72.8% (inactive) and 71.8% (inactive); in assay [15], 51.8% (inactive) and 71.7% (inactive); in assay [16] it was 45.2% (inactive) and 53.9% (inactive); in [17] it was 38.5% (inactive) and 14.4% (inactive); in assay [18], 44.7% (inactive) and 55.6% (inactive). For the same molecule, the growth was 43.2% (inactive) and 74.3% (inactive) in [19]; 57.3% (inactive) and 69% (inactive) in [20].

Turning to `S=c1ccc2ccccc2[nH]1`, the growth in assay [1] is 107% (inactive) and 101% (inactive); in assay [2], 90.2% (inactive) and 104% (inactive); in assay [3] it was 96.8% (inactive) and 96.2% (inactive); in assay [4] it was 92.2% (inactive) and 93.3% (inactive); in assay [5] it was 107% (inactive); in [6], 86.5% (inactive) and 94.5% (inactive). Besides, the growth is 93.3% (inactive) and 89.6% (inactive) in [7]; 95.7% (inactive) and 94.4% (inactive) in assay [8]; 107% (inactive) and 106% (inactive) in [9]; 94.3% (inactive) and 114% (inactive) in assay [10]; 115% (inactive) and 111% (inactive) in [11]; 90.7% (inactive) and 103% (inactive) in assay [12]. Moreover, the growth in assay [13] is 85.9% (inactive) and 98.5% (inactive); in assay [14] it was 93.9% (inactive) and 100% (inactive); in assay [15], 106% (inactive) and 105% (inactive); in assay [16] it was 107% (inactive) and 99.7% (inactive); in [17], 104% (inactive) and 109% (inactive); in assay [18], 97.9% (inactive) and 102% (inactive). Also, the growth in assay [19] was 101% (inactive) and 92.3% (inactive); in [20], 99.6% (inactive) and 107% (inactive).

For the molecule `CCCCOC1NC(=O)NC(=O)C1(F)C(=O)OCC` (stereo not given), the growth in [1] is 79.6% (inactive) and 55.9% (inactive); in assay [2], 101% (inactive) and 102% (inactive); in assay [3] it was 74% (inactive) and 67.9% (inactive); in assay [4], 76.9% (inactive) and 43.3% (inactive); in assay [5] it was 47.2% (inactive) and 25.6% (inactive); in assay [6], 67.6% (inactive) and 85.6% (inactive). The growth is 80.1% (inactive) in [7]; 48.8% (inactive) and 46.3% (inactive) in [8]; 93% (inactive) and 67.6% (inactive) in assay [9]; 61.7% (inactive) and 53.9% (inactive) in assay [10]; 73% (inactive) and 51.5% (inactive) in assay [11]; 88.1% (inactive) and 57.4% (inactive) in assay [12]. Further, the growth in assay [13] was 65.7% (inactive) and 65.1% (inactive); in [14] it was 92.8% (inactive) and 75% (inactive); in assay [15], 98.1% (inactive) and 82.7% (inactive); in assay [16], 98.8% (inactive) and 83.1% (inactive); in [17], 94.1% (inactive) and 93.7% (inactive); in assay [18], 11.3% (inactive) and 5.65% (active). Also, the growth was 77.2% (inactive) in assay [19]; 71.4% (inactive) and 71.3% (inactive) in assay [20].

As to `NCCSSC/C=C\CSSCCN`, the growth in assay [1] was 102% (inactive); in [2] it was 90.1% (inactive); in [3], 100% (inactive); in assay [4], 98.4% (inactive); in [5], 97.5% (inactive); in assay [6] it was 84.6% (inactive). For the same molecule, the growth in [7] was 88.1% (inactive); in assay [8] it was 90.1% (inactive); in [9] it was 99% (inactive); in [10], 113% (inactive); in assay [11] it was 104% (inactive); in [12], 95.7% (inactive). Moreover, the growth in assay [13] is 103% (inactive); in assay [14], 100% (inactive); in assay [15] it was 102% (inactive); in assay [16] it was 99.5% (inactive); in assay [17], 104% (inactive); in assay [18], 109% (inactive). For the same molecule, the growth in assay [19] is 91.3% (inactive); in [20], 96.9% (inactive).

Values taken from PubChem BioAssay (NCI).
